Rows were chosen to be rich in hits. Some 15% of all compounds tested hit in one or more screens of this group.
ALOX12 inh = Primary qHTS assay for inhibitors of human arachidonate 12S-lipoxygenase (ALOX12): Round 2; Polyunsaturated fatty acid lipoxygenase ALOX12 (Homo sapiens), P18054; Potency, µM (titrated, usually from 108 µM), for inactives: at the highest dose activity change, negative = inhibition, usual class: inhibitors; purified 12hLO, xylenol orange hydroperoxide absorbance; 580,000 compounds, 1.1% hits
Target sequence (P18054 whole entry, looked up): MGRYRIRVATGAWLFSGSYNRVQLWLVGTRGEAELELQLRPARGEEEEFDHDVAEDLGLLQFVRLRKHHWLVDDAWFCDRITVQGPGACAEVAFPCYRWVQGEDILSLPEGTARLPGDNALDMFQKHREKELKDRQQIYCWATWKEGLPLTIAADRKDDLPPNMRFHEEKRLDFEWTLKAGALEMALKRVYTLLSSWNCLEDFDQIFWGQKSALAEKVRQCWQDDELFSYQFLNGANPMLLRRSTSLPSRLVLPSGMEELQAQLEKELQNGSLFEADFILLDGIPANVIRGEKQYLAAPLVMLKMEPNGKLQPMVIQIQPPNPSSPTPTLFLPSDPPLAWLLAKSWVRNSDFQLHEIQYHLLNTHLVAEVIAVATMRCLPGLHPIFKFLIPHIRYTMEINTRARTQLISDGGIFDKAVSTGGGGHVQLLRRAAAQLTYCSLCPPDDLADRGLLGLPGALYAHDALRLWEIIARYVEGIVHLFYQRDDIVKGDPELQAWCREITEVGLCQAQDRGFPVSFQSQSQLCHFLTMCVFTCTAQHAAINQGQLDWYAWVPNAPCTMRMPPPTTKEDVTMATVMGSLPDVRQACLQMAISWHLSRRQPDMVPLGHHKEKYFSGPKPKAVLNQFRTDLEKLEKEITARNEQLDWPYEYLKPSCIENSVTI
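Purified human 12hLO at 150 nM in 25 mM Hepes, 0.01% Triton X-100, pH 7.0, preincubated 15 min at room temperature with compound. Reaction started with 40 uM arachidonic acid, 30 min at room temperature. Hydroperoxide measured by Fe-xylenol orange, 573/405 nm absorbance ratio.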
DT40 TDP1 CPT = qHTS for Inhibitors of human tyrosyl-DNA phosphodiesterase 1 (TDP1): qHTS in cells in presence of CPT; chicken DT40 Tdp1-/-;hTDP1 cells + 20 nM CPT, ATP luminescence, 48 h; Potency, µM (series often up to 46.2 µM), without a hit: top-dose activity change, negative = growth inhibition, most hits filed as inhibitors; 420,000 compounds, 12% hits; note: nearly all actives have a fitted effect of over 55% in size
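Chicken DT40 Tdp1-/- cells complemented with human TDP1, 400 cells/well, exposed to compounds plus 20 nM camptothecin for at least 48 h at 37 C; viability read as ATP content by CellTiter-Glo luminescence.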
ELG1 DNA repair = qHTS screen for small molecules that inhibit ELG1-dependent DNA repair in human embryonic kidney (HEK293T) cells expressing luciferase-tagged ELG1; 330,000 compounds, 2.3% hits; HEK293T ELG1-luciferase reporter, luminescence, 16 h; DNA damage induced by 5-fluorouridine; Potency, µM (titrated, usually from 46.1 µM), inactives show at the highest dose activity change, negative = inhibition, usual class: inhibitors; note: nearly all actives have a fitted effect of over 55% in size
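DMSO vehicle served as the neutral condition. Each well held 2,000 cells given 5-fluorouridine plus compound; after 16 hr at 37 °C/5% CO2, ONE-Glo was added and luciferase measured 30 min later.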
VP16 counter = VP16 counterscreen qHTS for inhibitors of ROR gamma transcriptional activity | Drosophila S2 Gal4-VP16 UAS-luciferase, luminescence, 20 h | Potency, µM (highest dose often 53.6 µM), inactives show at the highest dose activity, negative = inhibition, hits mostly inhibitors | 310,000 compounds, 3.5% hits | AID 2546, 2010;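 note: Gal4-VP16 expression switched on by copper sulfate through the metallothionein promoter; nearly all actives have a fitted effect of over 50% in size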
RORgamma inh = qHTS for inhibitors of ROR gamma transcriptional activity | 310,000 compounds, 5.4% hits | Potency, µM (highest dose often 53.6 µM), without a hit: at the top dose activity change, negative = inhibition, actives largely listed as inhibitors | Nuclear receptor ROR-gamma (Mus musculus), P51450 | Drosophila S2 Gal4-RORgamma UAS-luciferase reporter, 20 h; note: nearly all actives have a fitted effect of over 60% in size
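A Gal4/UAS one-hybrid system in insect cells: metallothionein-promoter Gal4–ROR gamma fusion plus Photinus luciferase reporter. Copper sulfate 700 uM final, 20 hr ambient incubation, luminescent detection after 10 min with reagent.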
TDP1 cell noCPT = qHTS for Inhibitors of human tyrosyl-DNA phosphodiesterase 1 (TDP1): qHTS in cells in absence of CPT. Potency, µM (top dose mostly 46.2 µM), without a hit: at the highest dose activity change, negative = growth inhibition, actives largely listed as inhibitors. 420,000 compounds, 15% hits. DT40 Tdp1-/- hTDP1 cells, no CPT, ATP luminescence, 48 h; note: nearly all actives have a fitted effect of over 55% in size
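Luminescent ATP content (CellTiter-Glo) served as the growth readout. Knockout chicken DT40 cells expressing human TDP1 were exposed to compounds without camptothecin for a minimum 48 hr at 37 °C.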
The depositor's hits bear a star; [ ] = another dose, or the depositor's remark. Calls come from the whole dose curve; as a rule, active = well fitted curve in the direction sought with a large enough effect; inconclusive = small, poorly fitted or top-dose-only effect, or another doubt; inactive = no such curve, though single readings can be large; an effect the other way counts as inactive or inconclusive. % is set by controls: 0 for no effect and ±100 for the full control effect; potency is the fitted concentration of half-maximal effect.

CC(C)(C)N=Cc1c(O)ccc2oc3c(c12)CCCC3 was read as ALOX12 inh -29%, DT40 TDP1 CPT -12%, ELG1 DNA repair inconclusive, VP16 counter -12%, RORgamma inh -36% and TDP1 cell noCPT -1%.
Cc1ccc(-c2nc3cccnc3o2)cc1NC(=O)COc1ccc(C(C)(C)C)cc1 was read as ALOX12 inh 2%, DT40 TDP1 CPT 15µM*, ELG1 DNA repair inconclusive, VP16 counter inconclusive, RORgamma inh 6% and TDP1 cell noCPT 9.2µM*.
`Cc1ccccc1NC(=O)CSc1nc(N)c2c3c(sc2n1)CSC(C)(C)C3` gave ALOX12 inh -28%, DT40 TDP1 CPT 23µM*, ELG1 DNA repair inconclusive, VP16 counter -10%, RORgamma inh inconclusive and TDP1 cell noCPT inconclusive.
Screening N=c1n(Cc2ccccc2Cl)c2ccccc2n1CC(O)c1ccco1 (stereo not drawn) returned ALOX12 inh 1%, DT40 TDP1 CPT -27%, ELG1 DNA repair inconclusive, VP16 counter -1%, RORgamma inh 14% and TDP1 cell noCPT inconclusive.
O=C(NCc1ccccc1)N1CCC(O)(c2csc(CN3CC[C@@H](O)C3)n2)CC1 was read as ALOX12 inh 22%[176 µM].
Screening CCc1ccccc1NC(=O)N1CCc2ccccc21 returned ALOX12 inh -17%, DT40 TDP1 CPT 23µM*, ELG1 DNA repair 0%, VP16 counter 22%, RORgamma inh 12% and TDP1 cell noCPT inconclusive.
`Cc1nn(C)c(C)c1CN(Cc1cnc(N2CCCCC2)nc1)C1CC1` gave ALOX12 inh 7%.
`CN1C(=O)CCC2(CNC(=O)c3ccc(Cn4ccnc4)o3)CCC=C12` (stereo not drawn) gave ALOX12 inh 1%.
`COC(=O)c1[nH]c2c(c1C)C(=O)CC(c1cccc(OC)c1)C2` (stereo not drawn) gave ALOX12 inh -1%, DT40 TDP1 CPT 1.5µM*, ELG1 DNA repair -18%, VP16 counter 7%, RORgamma inh 27% and TDP1 cell noCPT 1.3µM*.
For Cc1cccc2c(N=Nc3ccccc3)c(O)[nH]c12 the results were ALOX12 inh -11%, DT40 TDP1 CPT -3%, ELG1 DNA repair inconclusive, VP16 counter -4%, RORgamma inh -17% and TDP1 cell noCPT -2%.
For Cc1ccc(C2=NN(C(=O)CN3C(=O)c4ccccc4S3(=O)=O)C(c3ccco3)C2)cc1 (stereo not drawn) the results were ALOX12 inh -9%, DT40 TDP1 CPT 13µM*, ELG1 DNA repair -5%, VP16 counter 5%, RORgamma inh 25% and TDP1 cell noCPT inconclusive.
C[C@H]1COC(=O)[C@H](Cc2ccc(F)cc2)CC/C=C/C[C@@H](CC(=O)N[C@@H](CO)Cc2ccccc2)C(=O)N1 was read as ALOX12 inh inconclusive, DT40 TDP1 CPT 12µM*, ELG1 DNA repair 0% and TDP1 cell noCPT 16µM*.
CC(C)N(Cc1ccccc1)C(=O)c1nc(-c2ccc(Cl)cc2)n2c1CCCCC2 was read as ALOX12 inh inconclusive, DT40 TDP1 CPT 9.2µM* and TDP1 cell noCPT 18µM*.
Screening CCN(CC)S(=O)(=O)c1cccc(C(=O)NCCc2ccccc2)c1 returned ALOX12 inh -25%, DT40 TDP1 CPT inconclusive and TDP1 cell noCPT inconclusive.
`CCN1C(=O)[C@H]2[C@@H](c3ccc(-c4ccc5c(c4)OCO5)c(OC)c3)N[C@@](Cc3ccccc3)(C(=O)OC)[C@H]2C1=O` gave ALOX12 inh -24%, DT40 TDP1 CPT inconclusive, ELG1 DNA repair 29% and TDP1 cell noCPT inconclusive.
For COc1ccc(NC(=O)O[C@@H]2CO[C@H]3[C@@H]2OC[C@@H]3NC(=O)Nc2ccc(C(C)C)cc2)cc1 the results were ALOX12 inh -43%.
O=C1CCCc2ccccc2N1Cc1cccc(Cl)c1 was read as ALOX12 inh 0%, DT40 TDP1 CPT inconclusive, ELG1 DNA repair -2%, VP16 counter -6%, RORgamma inh 10% and TDP1 cell noCPT 9.2µM*.
For COc1ccc(NC(=S)NCC(c2ccco2)N2CCCC2)cc1 (stereo not drawn) the results were ALOX12 inh 0%, DT40 TDP1 CPT 3%, ELG1 DNA repair 17%, VP16 counter -6%, RORgamma inh inconclusive and TDP1 cell noCPT -18%.
`COc1ccc2c(CCNC(N)=S)c[nH]c2c1` gave ALOX12 inh -15%, DT40 TDP1 CPT inconclusive, ELG1 DNA repair 11%, VP16 counter -2%, RORgamma inh -27% and TDP1 cell noCPT -25%.
C=CCC[C@@H](Cc1ccc(F)cc1)C(=O)OC[C@H](Cc1c[nH]c2ccccc12)NC(=O)[C@@H](CC=C)CC(=O)N[C@@H](CO)Cc1ccccc1 was read as ALOX12 inh -17%, DT40 TDP1 CPT 21µM*, ELG1 DNA repair -20% and TDP1 cell noCPT inconclusive.
`COc1ccc2c(c1)CC/C(=C/c1ccncc1)C2=O` gave DT40 TDP1 CPT 16µM*, ELG1 DNA repair -24%, VP16 counter inconclusive, RORgamma inh -40% and TDP1 cell noCPT 16µM*.
`CCN(CC(=O)Nc1ccc2c(c1)OCCO2)c1nc(-c2cccnc2)nc2ccccc12` gave ALOX12 inh 0%, DT40 TDP1 CPT inconclusive, ELG1 DNA repair 13µM*, VP16 counter -26%, RORgamma inh 40% and TDP1 cell noCPT 23µM*.
For CC(=O)Nc1ccc(S(=O)(=O)Oc2ccc(N3C(=O)C4CCCCC4C3=O)cc2)cc1 (stereo not drawn) the results were ALOX12 inh 0%, DT40 TDP1 CPT 16µM*, ELG1 DNA repair 5%, VP16 counter 13µM*, RORgamma inh inconclusive and TDP1 cell noCPT 18µM*.
S=C(Nc1ccccc1Cl)NC1CCN(Cc2ccccc2)CC1 was read as ALOX12 inh -22%, DT40 TDP1 CPT 21µM*, ELG1 DNA repair -13%, VP16 counter 6%, RORgamma inh -25% and TDP1 cell noCPT 18µM*.
`CCc1nc2c(c(-c3ccc(OC)cc3)n1)CCN(C(=O)c1ccc3c(c1)OCO3)CC2` gave ALOX12 inh 2%[6.33 µM].
O=C(CCS(=O)(=O)c1ccc(F)cc1)Nc1nnc(-c2ccc(F)cc2)o1 was read as ALOX12 inh 5%, DT40 TDP1 CPT 13µM*, ELG1 DNA repair -6% and TDP1 cell noCPT 16µM*.
For O=C(O)c1sccc1S(=O)(=O)Nc1ccccc1N1CCCCC1 the results were VP16 counter 10% and RORgamma inh 26%.
For CCOc1ccccc1CNC(=O)CSc1nnc(C)c2c(C)n(-c3ccccc3)nc12 the results were ALOX12 inh -9%, DT40 TDP1 CPT inconclusive and TDP1 cell noCPT inconclusive.

Screening data from PubChem.
